# An excerpt weighted towards active compounds, which were near 12% of everything screened.
# JMJD2A Tudor: blocks the human JMJD2A Tudor domain. Potency, µM (doses to about 114 µM), for the others: at the top dose activity change, negative = inhibition, usual class: inhibitors. AID 504339. actives 4.4% (n = 390,000). AlphaScreen JMJD2A-Tudor / H3K4me3 peptide binding; also: % is scaled to controls: 0 for no effect and ±100 for the full control effect; nearly all actives have a fitted effect of over 50% in size
# BAZ2B inh: blocks human BAZ2B. Q9UIF8. Potency, µM (series often up to 114 µM), for the others: at the top dose activity change, negative = inhibition, most hits filed as inhibitors. actives 4.4% (n = 360,000). AlphaScreen BAZ2B-H3K14Ac peptide displacement; also: % is scaled to controls: 0 for no effect and ±100 for the full control effect; nearly all actives have a fitted effect of over 60% in size
# Target sequence (Q9UIF8 whole entry, looked up): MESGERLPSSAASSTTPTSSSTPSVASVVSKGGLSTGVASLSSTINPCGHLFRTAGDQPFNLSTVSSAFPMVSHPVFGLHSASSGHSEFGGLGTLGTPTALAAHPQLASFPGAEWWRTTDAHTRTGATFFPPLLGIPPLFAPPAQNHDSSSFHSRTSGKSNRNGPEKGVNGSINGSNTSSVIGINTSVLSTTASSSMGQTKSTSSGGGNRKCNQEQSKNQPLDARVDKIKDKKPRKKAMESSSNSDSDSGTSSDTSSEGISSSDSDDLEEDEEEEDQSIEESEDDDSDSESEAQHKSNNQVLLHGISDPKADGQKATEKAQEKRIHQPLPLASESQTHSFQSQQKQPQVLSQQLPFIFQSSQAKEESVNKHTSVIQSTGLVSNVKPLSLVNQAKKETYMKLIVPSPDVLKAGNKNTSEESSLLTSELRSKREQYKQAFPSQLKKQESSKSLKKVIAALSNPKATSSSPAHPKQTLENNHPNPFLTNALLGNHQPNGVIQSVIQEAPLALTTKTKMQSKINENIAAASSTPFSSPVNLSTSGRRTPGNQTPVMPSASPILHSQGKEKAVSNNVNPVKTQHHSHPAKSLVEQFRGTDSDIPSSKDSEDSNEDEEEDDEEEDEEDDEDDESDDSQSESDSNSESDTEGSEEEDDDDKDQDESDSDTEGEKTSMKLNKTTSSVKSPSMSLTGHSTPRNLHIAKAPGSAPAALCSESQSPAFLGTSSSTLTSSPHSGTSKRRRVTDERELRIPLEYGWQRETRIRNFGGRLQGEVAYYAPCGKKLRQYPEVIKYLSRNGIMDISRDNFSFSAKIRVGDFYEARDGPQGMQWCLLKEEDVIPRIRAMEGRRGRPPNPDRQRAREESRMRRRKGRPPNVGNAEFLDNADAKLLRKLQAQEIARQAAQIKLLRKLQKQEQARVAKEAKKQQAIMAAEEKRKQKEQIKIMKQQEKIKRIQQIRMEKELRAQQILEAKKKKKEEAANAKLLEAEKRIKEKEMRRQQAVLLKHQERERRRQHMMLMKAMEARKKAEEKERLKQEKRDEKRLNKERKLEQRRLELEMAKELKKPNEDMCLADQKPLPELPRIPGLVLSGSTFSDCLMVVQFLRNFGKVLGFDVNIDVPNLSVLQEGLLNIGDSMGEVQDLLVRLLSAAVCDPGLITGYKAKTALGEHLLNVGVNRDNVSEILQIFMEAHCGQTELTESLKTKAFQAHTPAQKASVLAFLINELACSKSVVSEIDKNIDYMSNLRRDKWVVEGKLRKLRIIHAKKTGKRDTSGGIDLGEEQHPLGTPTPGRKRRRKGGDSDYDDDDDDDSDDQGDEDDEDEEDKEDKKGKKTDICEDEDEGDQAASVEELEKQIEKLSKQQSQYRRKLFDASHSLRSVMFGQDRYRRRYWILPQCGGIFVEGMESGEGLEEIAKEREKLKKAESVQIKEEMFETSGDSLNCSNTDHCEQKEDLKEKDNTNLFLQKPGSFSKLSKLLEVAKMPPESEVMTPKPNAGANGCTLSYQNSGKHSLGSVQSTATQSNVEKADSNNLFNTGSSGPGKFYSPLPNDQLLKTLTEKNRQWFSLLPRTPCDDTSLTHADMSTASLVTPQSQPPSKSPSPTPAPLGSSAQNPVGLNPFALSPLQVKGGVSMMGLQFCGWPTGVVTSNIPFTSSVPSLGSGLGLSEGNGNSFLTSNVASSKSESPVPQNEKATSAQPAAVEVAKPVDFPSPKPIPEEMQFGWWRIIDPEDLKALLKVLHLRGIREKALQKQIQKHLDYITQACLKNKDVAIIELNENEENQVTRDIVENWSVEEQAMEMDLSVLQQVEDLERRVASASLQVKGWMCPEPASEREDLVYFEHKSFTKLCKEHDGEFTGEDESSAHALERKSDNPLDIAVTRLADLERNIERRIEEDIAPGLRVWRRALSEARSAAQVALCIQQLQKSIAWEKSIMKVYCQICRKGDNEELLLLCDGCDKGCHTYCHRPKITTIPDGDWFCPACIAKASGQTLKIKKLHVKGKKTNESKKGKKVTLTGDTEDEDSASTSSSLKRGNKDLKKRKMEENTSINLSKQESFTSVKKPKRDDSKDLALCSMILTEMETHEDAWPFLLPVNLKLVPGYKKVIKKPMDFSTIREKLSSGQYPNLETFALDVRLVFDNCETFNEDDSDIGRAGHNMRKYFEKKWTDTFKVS
#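 AlphaScreen luminescence quantifies BAZ2B engagement of H3K14Ac peptide; the protein and biotinylated peptide are both at 50 nM final, buffer PBS pH 7.4 with 0.01% Tween-20, all steps at room temperature.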
# G9a inh: inhibitors of human histone lysine methyltransferase G9a. G9a H3K9 monomethylation, AlphaScreen, 2 h. Q96KQ7. Potency, µM (highest dose often 102 µM), for the others: at the highest dose activity, negative = inhibition, actives largely listed as inhibitors. actives 8.8% (n = 350,000). AID 504332; also: % is scaled to controls: 0 for no effect and ±100 for the full control effect; nearly all actives have a fitted effect of over 75% in size
#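 G9a (20 nM) was preincubated 15 min with compound, then reacted 2 h at room temperature with 500 nM biotin-H3K9 peptide and 20 µM SAM. Monomethyl-H3K9 detected by AlphaScreen using anti-H3K9me1 antibody.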
# Sfp PPTase inh: blocks B. subtilis Sfp PPTase activity; Biochemical Sfp PPTase activity, qHTS; Potency, µM, for inactives: largest response in the series, negative = inhibition, most hits filed as inhibitors; actives 3.5% (n = 310,000); AID 1490;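 also: the enzyme is Sfp with the accession as filed and its product quenches rhodamine fluorescence; 0% = enzyme reaction without inhibitor and -100% = no enzyme wells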
#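 With Hepes-Na pH 7.6 buffer containing 10 mM MgCl2, Sfp (15 nM) modified BHQ-2-YbbR (12.5 uM) using rhodamine-CoA (5 uM). Two reads 30 minutes apart at 525/598 nm yielded each well's rate.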
# HP1b chromo inh: HP1-beta chromodomain-methylated histone interaction inhibition; P83916; AlphaScreen HP1-beta / biotin-H3K9me3 peptide binding; Potency, µM (doses to about 114 µM), inactives show at the top dose activity change, negative = inhibition, usual class: inhibitors; actives 0.56% (n = 390,000); also: nearly all actives have a fitted effect of over 70% in size
#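 HP1-beta protein (50 nM final) preincubated 30 min at room temperature with biotinylated H3(1-18)K9me3 peptide (50 nM) in PBS pH 7.4, 0.01% Tween-20, then compound added for 30 min. AlphaScreen streptavidin donor/nickel chelate acceptor beads (10 ug/mL final), 30 min dark, luminescence read.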
# TDP1 block: TDP1 (human) enzyme inhibition; Q9NUW8; recombinant TDP1, AlphaScreen DNA substrate cleavage; Potency, µM (highest dose often 130 µM), without a hit: at the top dose activity change, negative = inhibition, actives largely listed as inhibitors; actives 0.28% (n = 350,000); also: % is scaled to controls: 0 for no effect and ±100 for the full control effect; nearly all actives have a fitted effect of over 40% in size
#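 Recombinant E. coli-expressed Tdp1 (1 nM) preincubated with compound 15 min at RT, then 5'-biotin/3'-phosphotyrosine-FITC DNA substrate (15 nM) added for 5 min. AlphaScreen beads (10 ug/ml) added, 10 min RT; tyrosine-FITC cleavage read as signal loss.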
# Numbers without * were called inactive; ? = inconclusive; . = no result shown; ! = repeats disagree; [ ] = remark or other dose. Calls follow the shape of the dose curve; as a rule, active = well fitted curve in the direction sought with a large enough effect; inconclusive = small, poorly fitted or top-dose-only effect, or another doubt; inactive = no such curve, though single readings can be large; an effect the other way counts as inactive or inconclusive. Potency is read from the fitted curve at half-maximal effect.
SMILES,JMJD2A Tudor,BAZ2B inh,G9a inh,Sfp PPTase inh,HP1b chromo inh,TDP1 block
CCOc1ccc(NCc2cccn2-c2nnc(N3CCC(C(=O)NCc4ccccc4Cl)CC3)s2)cc1,-23.6%,-19.0%,?,.,23.7%,3.9%
Cc1ccccc1NS(=O)(=O)c1ccc(NC(=O)N2CCCCC2)cc1,-3.6%,-13.1%,3.8%,11.4%,39.9%,-7.2%
CNC(=O)COC(=O)/C=C/c1cccc(F)c1,-7.5%,-1.4%,14.1%,4.5%,23.8%,0.0%
COc1cccc(C2/C(=C(/O)c3ccc(C)cc3)C(=O)C(=O)N2Cc2ccco2)c1 (stereo not given),-6.2%,-37.2%,-12.1%[59 µM],14.1%,26.7%,-5.3%
CC(NC1=CC(=O)c2cccnc2C1=O)C(O)c1ccccc1 (stereo not given),56.2µM*,.,.,.,-17.5%,.
N#C/C(=C\c1c[nH]c2ccccc12)C(=O)c1ccc(O)c(O)c1,.,.,17.8µM*,.,.,17.0%[56.1 µM]
CCC(C)C(NC(N)=O)C(=O)Nc1ccc(C)c(Cl)c1 (stereo not given),-10.0%,-11.3%,8.91µM*,-14.1%,40.0%,6.7%
c1ccc2c3c([nH]c2c1)[C@@H]1[C@H]2CC[C@H]([C@H]4CCCN[C@H]42)N1CC3,.,.,10µM*,8.3%,.,12.8%[21 µM]
COc1ccc(/C=N\Nc2ccccn2)c(OC)c1,-12.3%,-4.3%,-0.1%[59 µM],6.4%,34.4%,.
C=C(C)C1CC=C(CN2CC(C)OC(C)C2)CC1 (stereo not given),3.98µM*,?,7.94µM*,?,?,-0.5%
COC1=CC(=Cc2c(N)n3nc(CC(=O)N4CCOCC4)sc3nc2=O)C=C(OC)C1=O,?,44.7µM*,?,-3.1%,3.2%[57 µM],-0.7%
O=C(Nc1nc(-c2cccs2)cs1)C1CC(=O)N(c2ccc3c(c2)OCCO3)C1 (stereo not given),-18.4%,.,.,.,3.1%,4.1%
CCC1CCCCN1C(=O)COC(=O)CSc1ccc(C(N)=O)cc1[N+](=O)[O-] (stereo not given),-7.1%,6.7%,3.3%[12.7 µM],.,50.4%,0.9%
O=C1/C(=C/c2ccco2)SC(=S)N1CC1CCCO1 (stereo not given),25.1µM*,35.5µM*,?,17.8µM*,35.5µM*,-5.0%
c1ccc(CN=C2NN=C(c3ccccc3)CS2)cc1,?,?,39.8µM*,-2.2%,-21.1%,2.9%
O=C(CSc1nc2ccccc2nc1Cc1ccc(Cl)cc1)N1CCN(c2ccccc2F)CC1,-3.6%,5.8%,-1.0%[59 µM],.,30.5%[57 µM],0.0%
CC(=O)N1CCN(C(=S)c2ccc([N+](=O)[O-])cc2)CC1,?,-1.9%,22.4µM*,-10.3%,-6.0%,1.0%
Cn1c(CNc2ccc(F)cc2)nc2ccccc21,-26.0%,-33.3%,13.3%,14.5%,12.5%,6.5%
C=C(CO)C1Cc2cc(C(C)=O)ccc2O1 (stereo not given),?,79.4µM*,4.3%[12.7 µM],7.7%,-18.6%,.
CC(=O)Nc1ccc(NC(=O)COC(=O)CCNS(=O)(=O)c2c(Cl)cccc2Cl)cc1,-8.9%,5.6%,-49.5%,.,46.1%,-6.2%
O=C(C1CCN(Cc2ccc(F)cc2)CC1)N(CCO)Cc1ccccc1,3.55µM*,-16.1%,?,-3.4%,-22.8%,4.4%
Cc1onc(-c2ccccc2)c1C(=O)NC(=S)Nc1sc2c(c1C#N)CCC(C)C2 (stereo not given),-30.8%,?,3.55µM*,-5.8%,-1.4%,0.0%
O=C(c1cnccn1)N1CCC2(CCCN(Cc3nccs3)C2)CC1,.,.,-3.0%[12.7 µM],13.9%,.,.
Nc1nc(SCC(=O)c2c(N)n(C3CC3)c(=O)[nH]c2=O)n[nH]1,-6.2%,9.9%,11.2µM*,.,29.4%,-4.1%
Cc1ccc(C(C)C)c(OCC(O)CN2CC(C)OC(C)C2)c1 (stereo not given),-7.6%,7.4%,6.9%[59 µM],19.8%,21.1%,-3.9%
SMILES,JMJD2A Tudor,BAZ2B inh,G9a inh,Sfp PPTase inh,HP1b chromo inh,TDP1 block
CCc1ccc(NCc2cc3cc4c(cc3n(CC(=O)Nc3cccc(OC)c3)c2=O)OCO4)cc1,?,-27.3%,?,.,0.1%,5.6%
O=C1C2C3C=CC(CC3)C2C(=O)N1c1ccc([N+](=O)[O-])cc1 (stereo not given),-5.6%,-3.6%,31.6µM*,5.4%,19.2%,.
CNC(=O)N(O)C1N(/N=C/c2ccccc2F)C(=S)SC1(C)C (stereo not given),-15.7%,-5.5%,26.7%,1.7%,8.6%,.
O=C(NNc1c2ccccc2nc2ccccc12)c1ccccc1O,?,7.94µM*,?,?,-8.4%,8.5%
COC(=O)C1=C(C(=O)OC)[C@@H]2Nc3ccccc3[C@@]23C[C@@H](C(=O)OC)N(S(=O)(=O)c2ccc(C(F)(F)F)cc2)C3=N1,.,.,.,1.1%,.,17.3%[12.3 µM]
O=c1c(-c2ccco2)[n+]([O-])c2ccccc2n1OCc1ccccc1[N+](=O)[O-],2.8%,-32.9%,35.5µM*,50.1µM*,27.6%,3.1%
N#CCCN(NC1=NS(=O)(=O)c2ccccc21)C(=O)c1ccccc1Br,35.5µM*,-0.7%,-3.0%[2.33 µM],6.6%,59.1%,.
O=C(c1ccc([N+](=O)[O-])cc1)N1CCSC1c1ccc(Br)cc1 (stereo not given),-12.0%[11.4 µM],?,?,7.2%,15.8µM*,6.1%
C=CCSc1ncnc2c1oc1nc3c(cc12)COC(C)(C)C3,2.0%,-0.8%,-2.4%,13.5%,35.8%,3.5%
C(=N/N1CCN(c2ccccc2)CC1)/c1ccncc1,?,-38.7%,?,1.6%,-14.7%,2.4%
COc1cc(/C=N/NC(=O)c2sc(N)c(C#N)c2C)cc(Br)c1O,-9.5%,-7.1%,22.3%[59 µM],5.5%,28.1%,5.1%
Cc1ccc(N=Nc2[nH]c3ccccc3c2O)cc1,?,56.2µM*,14.1µM*,-13.7%,32.4%,0.0%
CCOC(=O)N1CCc2[nH]c3ccc(C)cc3c2C1,?,?,10µM*,17.4%,-34.9%,-6.2%
Cc1sc(NC(=O)c2sc3nc4c(C)cccc4cc3c2N)c(C#N)c1C,-31.2%,?,-89.5%[2.33 µM],?,11.1%,2.9%
Cc1ccc(NC(=S)N2CCc3[nH]c4ccccc4c3C2)cc1,?,25.1µM*,.,6.8%,-30.1%,10.3%
S=c1[nH]nc(-c2ccco2)n1-c1ccc(Br)cc1,25.1µM*,.,.,.,?,.
Cc1ccc(C(=O)c2sc3nsc(C)c3c2N)cc1,-2.5%,47.3%,?,-6.1%,42.9%,4.6%
Cc1ccc(S(=O)(=O)N/N=C/c2ccc(OCC(=O)N3CCOCC3)cc2)cc1,-10.5%[11.4 µM],-18.2%,-37.8%,3.6%,46.8%,1.8%
CCOc1cccc(OCCCNCCCOC)c1,2.82µM*,39.8µM*,?,-7.6%,?,-10.5%
